Laboratory results published in PubChem BioAssay (NCATS).
Several values for one entry are separate records, joined by “and”; a condition that tells them apart may be missing. Equal values may be shown once. Results filed as inconclusive are left out. Activity calls are given as the source filed them. Unless noted, the call rests on the fitted dose curve; in most records, active means well fitted curve in the direction sought with a large enough effect; inconclusive means small, poorly fitted or top-dose-only effect, or another doubt; inactive means no such curve, though single readings can be large; an effect the other way counts as inactive or inconclusive.

How the values were obtained:
[1] = test system: OV90; experiment: Primary qHTS to identify gynecologic anti-cancer compounds using libraries of approved drugs and bioactive compounds (AID 1345084); settings: Gynecologic cancer cell panel viability, ATPlite luminescence, 48 h; series mostly up to 57.5 µM; further: nearly all actives have a fitted effect of over 55% in size; further: potency means the concentration at half of the fitted maximal effect
In short: (§1)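 Measured: luminescence after ATPlite addition (15 min, RT). Exposure: 48 h, 37 C, 5% CO2.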

[2] = test system: astro; experiment: Drug repurposing screens with cells derived from glioblastoma tumor samples (AID 1345199); settings: viability, ATP luminescence, 48 h; series mostly up to 45.9 µM; further: nearly all actives have a fitted effect of over 40% in size; further: potency means the concentration at half of the fitted maximal effect; on activity, negative = cell killing: on the % scale 0 is the no-effect control and ±100 the full control effect
In short: (§2)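 Primary testing used CD133+ neurospheres from four GBM patients, seven concentrations, 48 h exposure and ATP-based viability; confirmation added three slower-growing patient lines.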

[3] = test system: JEG-3; experiment: Primary qHTS to identify gynecologic anti-cancer compounds using libraries of approved drugs and bioactive compounds (AID 1345084); settings: Gynecologic cancer cell panel viability, ATPlite luminescence, 48 h; series mostly up to 57.5 µM; further: nearly all actives have a fitted effect of over 55% in size; further: potency means the concentration at half of the fitted maximal effect
In short: as §1

[4] = test system: Tov-21-G; experiment: as above; settings: Gynecologic cancer cell panel viability, ATPlite luminescence, 48 h; series mostly up to 57.5 µM
In short: as §1

[5] = test system: PA-1; experiment: as above; settings: Gynecologic cancer cell panel viability, ATPlite luminescence, 48 h; series mostly up to 57.5 µM
In short: as §1

[6] = test system: SKOV3; experiment: as above; settings: Gynecologic cancer cell panel viability, ATPlite luminescence, 48 h; series mostly up to 57.5 µM
In short: as §1

[7] = test system: Tov112D; experiment: as above; settings: Gynecologic cancer cell panel viability, ATPlite luminescence, 48 h; series mostly up to 57.5 µM
In short: as §1

[8] = Drug repurposing screens with cells derived from glioblastoma tumor samples (AID 1345199); settings: GBM patient neurospheres viability, ATP luminescence, 48 h; further: nearly all actives have a fitted effect of over 40% in size; further: potency means the concentration at half of the fitted maximal effect; on activity, negative = cell killing: on the % scale 0 is the no-effect control and ±100 the full control effect
In short: as §2

[9] = qHTS assay to identify inhibitors of the type 1 interferon - major histocompatibility complex class I in skeletal muscle: Counter screen cell viability and HiBit confirmation (AID 1347412); settings: iHSKM muscle cells + IFN-b, HiBiT or CellTiter-Glo, 24 h; further: potency means the concentration at half of the fitted maximal effect; nearly all actives have a fitted effect of over 60% in size
In short: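 Human myoblast knock-in line, 4.0 ng/ml IFN-beta stimulation, 24 h compound treatment. Endpoints: HiBiT lytic luminescence (HLA-B level) and CellTiter Glo (ATP). Dosing 12 concentrations, 3-fold steps, 46 uM highest final.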

[10] = target: Nuclear receptor subfamily 1 group I member 2 (Rattus norvegicus) (UniProt Q9R1A7); experiment: qHTS assay for small molecule activators of the rat pregnane X receptor (rPXR) signaling pathway (AID 651751; call rule not given here; further: 0% is about no effect); settings: rPXR reporter cells, luciferase (One-Glo), 24 h
Chain of Nuclear receptor subfamily 1 group I member 2 (Rattus norvegicus) (Q9R1A7 whole entry, looked up): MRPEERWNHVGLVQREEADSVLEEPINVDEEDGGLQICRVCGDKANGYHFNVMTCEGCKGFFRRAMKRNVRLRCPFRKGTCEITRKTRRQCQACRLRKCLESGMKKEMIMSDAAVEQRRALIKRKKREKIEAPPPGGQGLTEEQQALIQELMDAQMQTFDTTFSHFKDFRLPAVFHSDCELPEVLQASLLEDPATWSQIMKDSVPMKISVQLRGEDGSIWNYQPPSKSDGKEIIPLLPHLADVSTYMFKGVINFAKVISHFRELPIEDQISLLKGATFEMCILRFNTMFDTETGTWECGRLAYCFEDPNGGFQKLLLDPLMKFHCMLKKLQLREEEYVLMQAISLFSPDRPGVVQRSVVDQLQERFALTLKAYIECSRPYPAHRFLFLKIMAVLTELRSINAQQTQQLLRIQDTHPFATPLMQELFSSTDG

[11] = at 46.1 µM (top of the series), tumour line C
[12] = at 45.9 µM (top of the series), tumour line B
[13] = at 20 µM (top of the series), tumour line C

COc1cc2c(cc1OC)-c1cc(=Nc3c(C)cc(C)cc3C)n(C)c(=O)n1CC2
inactive: Potency [1]
active: Potency [2] 17.8 µM

CCc1cccc(N(C)C(N)=Nc2cccc3ccccc23)c1
inactive: Potency [3] | Potency [4]

NC(N)=NC(=O)Cc1c(Cl)cccc1Cl
active: Potency ([8]; tumour line A) 5.62 µM
inactive: Potency [3] | Potency [5] | Potency [6] | Potency [4] | Potency [7] | activity, negative = cell killing [8, 11] -19.8% | Potency [2]

O=C(CCCN1CCC(O)(c2cccc(C(F)(F)F)c2)CC1)c1ccc(F)cc1
inactive: Potency [3] | Potency [5] | Potency [6] | Potency [4] | Potency [7] | Potency [2]

NC(N)=N/N=C/c1c(Cl)cccc1Cl
inactive: Potency [3] | Potency [5] | Potency [4] | Potency [7] | activity, negative = cell killing [8, 11] 0.325% | Potency [2]
active: Potency ([8]; tumour line A) 15.8 µM

OC(CCN1CCCCC1)(c1ccccc1)C1CCCCC1 (stereo unspecified)
inactive: Potency [3] | Potency [5] | Potency [6] | Potency [4] | Potency [7] | activity, negative = cell killing [8, 12] -11.3% | activity, negative = cell killing [8, 11] -28% | Potency [2]

OCCN1CCN(CCCN2c3ccccc3C=Cc3ccccc32)CC1
inactive: Potency [3] | Potency [5] | Potency [4] | Potency [7]

C[n+]1cc2c3c(ccc2c2ccc4cc5c(cc4c21)OCO5)OCO3
active: Potency [1] 11.2 µM | Potency [5] 5.01 µM | Potency [6] 3.55 µM | Potency [4] 7.94 µM | Potency [7] 10 µM | Potency [2] 4.47 µM | Potency ([9]; HiBiT) 1.11 µM | Potency ([9]; Viability) 2.22 µM

CNCCCN1c2ccccc2CCc2ccccc21
active: Potency ([8]; tumour line A) 8.91 µM
inactive: Potency [3] | Potency [5] | Potency [4] | activity, negative = cell killing [8, 13] 14.5%

OCCN1CCN(CC/C=C2/c3ccccc3Sc3ccc(C(F)(F)F)cc32)CC1
inactive: Potency [3] | Potency [4] | Potency [7] | activity, negative = cell killing [8, 11] -15%
active: Potency [1] 10 µM | Potency ([8]; tumour line A) 2 µM | Potency [2] 31.6 µM

CC(=O)[C@]1(O)Cc2c(O)c3c(c(O)c2[C@@H](O[C@H]2C[C@H](N)[C@H](O)[C@H](C)O2)C1)C(=O)c1ccccc1C3=O
active: Potency [1] 3.16 µM | Potency [5] 0.282 µM | Potency [6] 1.78 µM | Potency [4] 0.794 µM | Potency [7] 0.562 µM | Potency [2] 0.398 µM | Potency ([9]; HiBiT) 0.883 µM

CC(N=C(NC#N)Nc1ccncc1)C(C)(C)C (stereo unspecified)
inactive: Potency [1] | Potency [5] | Potency [6] | Potency [4] | Potency [7] | activity, negative = cell killing [8, 12] -17.7% | activity, negative = cell killing ([8]; at 45.9 µM (top of the series), tumour line D) -6.7% | activity, negative = cell killing [8, 11] -1.36% | Potency [2]

O=C1NCN(c2ccccc2)C12CCN(CCCC(c1ccc(F)cc1)c1ccc(F)cc1)CC2
inactive: Potency [4]
active: Potency [3] 31.6 µM | Potency [1] 20 µM | Potency [2] 12.6 µM

CCN(CC)CCCN(c1ccccc1)C1Cc2ccccc2C1
active: Potency [2] 12.6 µM
inactive: Potency [3] | Potency [5] | Potency [4] | Potency [7]

CN(C)CCCN1c2ccccc2Sc2ccccc21
active: Potency ([8]; tumour line A) 12.6 µM | Potency ([8]; tumour line D) 10 µM
inactive: Potency [3] | Potency [5] | Potency [6] | Potency [4] | Potency [7] | activity, negative = cell killing [8, 13] -19.7%

CN(C(=O)CCCOc1ccc2[nH]c(=O)ccc2c1)C1CCCCC1
inactive: Potency [3] | Potency [1] | Potency [4] | Potency [7] | activity, negative = cell killing [8, 12] -16.8% | Potency [2]
active: Potency ([8]; tumour line A) 11.2 µM

CC(C)(C)c1ccc(C(=O)CCCN2CCC(OC(c3ccccc3)c3ccccc3)CC2)cc1
active: Potency ([8]; tumour line A) 2.51 µM | Potency ([8]; tumour line B) 25.1 µM | Potency ([8]; tumour line D) 5.01 µM | Potency [2] 12.6 µM
inactive: Potency [3] | Potency [4] | Potency [7] | activity, negative = cell killing [8, 11] -18.9%

CCNC(=O)N1CCN(CCCC(c2ccc(F)cc2)c2ccc(F)cc2)CC1
inactive: Potency [3] | Potency [5] | Potency [4] | Potency [7] | Potency [2]

CC(C)COCC(CN(Cc1ccccc1)c1ccccc1)N1CCCC1 (stereo unspecified)
inactive: Potency [4] | activity, negative = cell killing [8, 11] -7.32%
active: Potency [1] 25.1 µM | Potency ([8]; tumour line A) 11.2 µM | Potency ([8]; tumour line D) 11.2 µM | Potency [2] 35.5 µM

NC1=NCC2c3ccccc3Cc3ccccc3N12 (stereo unspecified)
active: Potency ([8]; tumour line A) 12.6 µM
inactive: Potency [3] | Potency [5] | Potency [6] | Potency [4] | activity, negative = cell killing [8, 12] -23.2% | Potency [2]

COc1cc(C(=O)OCCCN2CCCN(CCCOC(=O)c3cc(OC)c(OC)c(OC)c3)CC2)cc(OC)c1OC
inactive: Potency [3] | Potency [5] | Potency [6] | Potency [7] | activity, negative = cell killing [8, 11] -7.95%
active: Potency ([8]; tumour line A) 3.98 µM | Potency ([8]; tumour line D) 22.4 µM

CCC(=O)c1ccc2c(c1)N(CCCN(C)C)c1ccccc1S2
inactive: Potency [3] | Potency [5] | Potency [4] | Potency [7]

Nc1nc(N)c2nc(-c3ccccc3)c(N)nc2n1
active: Potency [4] 20 µM | Potency ([8]; tumour line A) 12.6 µM | Potency ([8]; tumour line B) 28.2 µM
inactive: Potency [3] | Potency [6] | activity, negative = cell killing [8, 11] 0.453% | max response [10] 0.808% and 7.32%
